# Inconclusive results are not listed. Calls of active or inactive are those of the source. The call rests on the fitted dose curve; in most records, active means well fitted cell-killing curve with a large enough effect; inconclusive means small, poorly fitted or top-dose-only effect, or effect the other way; inactive means flat fitted curve, though single readings scatter.
# Tested on: Tov-21-G
# Test: Primary qHTS to identify gynecologic anti-cancer compounds using libraries of approved drugs and bioactive compounds (AID 1345084); further: nearly all actives have a fitted effect of over 55% in size
# Settings: Gynecologic cancer cell panel viability, ATPlite luminescence, 48 h; series mostly up to 57.5 µM; activity change, negative = cytotoxicity: at the top concentration
# How it was run: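 Luminescence from the ATPlite ATP-monitoring reagent indicates viable cell number; lower signal means cytotoxicity. Cells received compound 16 h after seeding and were exposed for 48 h across five concentrations.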
# On the % scale 0 is the no-effect control and ±100 the full control effect; potency means the concentration at half of the fitted maximal effect.
Structure (SMILES),"activity change, negative = cytotoxicity",Potency
CN(C)[C@@H]1C(=O)C(C(N)=O)=C(O)[C@@]2(O)C(=O)C3=C(O)c4c(O)ccc(Cl)c4[C@@](C)(O)C3C[C@@H]12 (some centres not stated),4.6% (inactive),
CC(C)[C@H](NC(=O)c1nn(Cc2ccc(F)cc2)c2ccccc12)C(N)=O,-0.459% (inactive),
COC1CCCC(C)OC(=O)Cc2cc(O)cc(O)c2C(=O)C1 (configuration not stated),-23% [at 38.5 µM] (inactive),
CN1CCCCC1Cn1cc(C(=O)c2cc([N+](=O)[O-])ccc2I)c2ccccc21 (configuration not stated),9.92% (inactive),
CC12CCC3C(C1)c1c(cc(O)c(C(=O)c4ccccc4)c1OC3(C)C)O2 (configuration not stated),-2.46% [at 38.5 µM] (inactive),
CN1C(=O)[C@@H](Cc2c[nH]c3ccccc23)N=C(c2ccccc2F)c2ccccc21,9.78% (inactive),
CC(C)[C@H]1OC(=O)[C@H](Cc2ccccc2)N(C)C(=O)[C@@H](C(C)C)OC(=O)[C@H](Cc2ccccc2)N(C)C(=O)[C@@H](C(C)C)OC(=O)[C@H](Cc2ccccc2)N(C)C1=O,-2.14% [at 25.3 µM] (inactive),
CCC1C2CC3C4N(C)c5ccccc5C45CC(C2C5O)N3C1O (configuration not stated),0.651% [at 38.5 µM] (inactive),
COc1cc(O)c2c(c1)CCC[C@@H](O)[C@H](O)C(=O)/C=C\C[C@H](C)OC2=O,,1.78 µM (active)
C[C@@H]1O[C@@H](OC2CCC3(C=O)C(CCC4C3CCC3(C)C(C5=CC(=O)OC5)C(O)CC43O)C2)[C@H](O)[C@H](O)[C@H]1O[C@@H]1O[C@H](CO)[C@@H](O)[C@H](O)[C@H]1O (some centres not stated),,3.98 µM (active)
C=C(C)C(=O)O[C@H]1[C@@H]2[C@H](C)C(=O)O[C@@H]2C[C@@H](C)[C@@H]2C=CC(=O)[C@]21C,,8.91 µM (active)
CCN1C[C@]2(COC)CC[C@H](O)[C@@]34C5C[C@@H]6[C@@H](OC)C[C@@](OC(C)=O)(C5[C@@H]6OC(C)=O)[C@H]([C@H](OC)C23)[C@@H]14 (some centres not stated),2.77% [at 25.3 µM] (inactive),

# Source: PubChem BioAssay (NCATS)
